# According to PubChem BioAssay (EPA / NIEHS):
# Values joined by “and” are separate entries in the source; they are usually repeats but may differ in a detail not shown here. Equal values may be shown once. Inconclusive results are not listed. Active and inactive are the calls of the source. The calls were made as follows: active = hit-call score of the fitted dose curve at least 0.9, where 1 is the maximum; inconclusive = response in the unintended direction; inactive = score below 0.9.
# Assays:
# [1] = molecular target: human Vascular Endothelial Growth Factor Receptor 3 (VEGFR3), FLT4 (gene 2324) (UniProt P35916); test: NVS_ENZ_hVEGFR3: NovaScreen (NVS) Enzymatic Assay for human Vascular Endothelial Growth Factor Receptor 3 (VEGFR3) (AID 2283229)
# human Vascular Endothelial Growth Factor Receptor 3 (VEGFR3), FLT4 (gene 2324), sequence (P35916 whole entry, looked up): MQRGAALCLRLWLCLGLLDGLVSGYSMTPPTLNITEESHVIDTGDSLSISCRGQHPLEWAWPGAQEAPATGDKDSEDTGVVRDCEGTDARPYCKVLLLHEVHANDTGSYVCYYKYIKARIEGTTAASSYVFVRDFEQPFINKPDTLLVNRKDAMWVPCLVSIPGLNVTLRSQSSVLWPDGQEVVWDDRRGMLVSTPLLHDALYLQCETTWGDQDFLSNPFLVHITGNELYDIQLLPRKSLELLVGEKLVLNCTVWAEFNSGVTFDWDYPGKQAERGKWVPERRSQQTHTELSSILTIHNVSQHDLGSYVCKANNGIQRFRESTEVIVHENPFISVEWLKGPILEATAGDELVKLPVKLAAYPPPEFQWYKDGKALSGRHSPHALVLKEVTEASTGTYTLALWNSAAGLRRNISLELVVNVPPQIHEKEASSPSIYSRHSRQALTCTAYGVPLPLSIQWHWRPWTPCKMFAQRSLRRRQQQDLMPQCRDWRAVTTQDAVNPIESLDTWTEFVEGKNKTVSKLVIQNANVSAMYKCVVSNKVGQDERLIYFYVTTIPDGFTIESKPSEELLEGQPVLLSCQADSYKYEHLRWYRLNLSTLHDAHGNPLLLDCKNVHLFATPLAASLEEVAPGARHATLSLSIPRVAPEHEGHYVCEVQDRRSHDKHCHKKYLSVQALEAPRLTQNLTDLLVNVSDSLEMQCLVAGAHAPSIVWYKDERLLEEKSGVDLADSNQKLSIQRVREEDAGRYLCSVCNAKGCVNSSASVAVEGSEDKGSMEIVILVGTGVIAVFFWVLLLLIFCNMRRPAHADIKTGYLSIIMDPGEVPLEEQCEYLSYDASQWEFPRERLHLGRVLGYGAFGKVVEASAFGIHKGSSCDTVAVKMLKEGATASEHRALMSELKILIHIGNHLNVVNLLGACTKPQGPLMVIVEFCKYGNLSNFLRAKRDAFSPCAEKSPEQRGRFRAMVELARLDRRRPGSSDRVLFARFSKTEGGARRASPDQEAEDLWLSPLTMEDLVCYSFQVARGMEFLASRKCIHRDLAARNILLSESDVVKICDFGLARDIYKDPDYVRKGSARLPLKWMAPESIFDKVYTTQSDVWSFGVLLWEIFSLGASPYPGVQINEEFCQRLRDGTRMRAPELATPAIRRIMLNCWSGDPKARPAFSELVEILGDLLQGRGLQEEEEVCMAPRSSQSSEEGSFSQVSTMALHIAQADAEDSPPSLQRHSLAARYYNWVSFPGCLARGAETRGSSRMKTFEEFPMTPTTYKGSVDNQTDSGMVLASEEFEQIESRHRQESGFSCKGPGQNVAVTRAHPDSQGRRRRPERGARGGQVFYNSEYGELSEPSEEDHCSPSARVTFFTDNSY
# How it was run: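 Cell-free recombinant VEGFR3 kinase reaction with fluorescent substrate, read 1 h after dosing by electrophoretic mobility shift separation of substrate and product. Single-concentration duplicate screen at 25 uM, then concentration-response up to 50 uM; loss of activity versus DMSO.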
# [2] = molecular target: human Vascular Endothelial Growth Factor Receptor 2 (VEGFR2), KDR (gene 3791) (UniProt P35968); test: NVS_ENZ_hVEGFR2: NovaScreen (NVS) Enzymatic Assay for human Vascular Endothelial Growth Factor Receptor 2 (VEGFR2) (AID 2283230)
# human Vascular Endothelial Growth Factor Receptor 2 (VEGFR2), KDR (gene 3791), sequence (P35968 whole entry, looked up): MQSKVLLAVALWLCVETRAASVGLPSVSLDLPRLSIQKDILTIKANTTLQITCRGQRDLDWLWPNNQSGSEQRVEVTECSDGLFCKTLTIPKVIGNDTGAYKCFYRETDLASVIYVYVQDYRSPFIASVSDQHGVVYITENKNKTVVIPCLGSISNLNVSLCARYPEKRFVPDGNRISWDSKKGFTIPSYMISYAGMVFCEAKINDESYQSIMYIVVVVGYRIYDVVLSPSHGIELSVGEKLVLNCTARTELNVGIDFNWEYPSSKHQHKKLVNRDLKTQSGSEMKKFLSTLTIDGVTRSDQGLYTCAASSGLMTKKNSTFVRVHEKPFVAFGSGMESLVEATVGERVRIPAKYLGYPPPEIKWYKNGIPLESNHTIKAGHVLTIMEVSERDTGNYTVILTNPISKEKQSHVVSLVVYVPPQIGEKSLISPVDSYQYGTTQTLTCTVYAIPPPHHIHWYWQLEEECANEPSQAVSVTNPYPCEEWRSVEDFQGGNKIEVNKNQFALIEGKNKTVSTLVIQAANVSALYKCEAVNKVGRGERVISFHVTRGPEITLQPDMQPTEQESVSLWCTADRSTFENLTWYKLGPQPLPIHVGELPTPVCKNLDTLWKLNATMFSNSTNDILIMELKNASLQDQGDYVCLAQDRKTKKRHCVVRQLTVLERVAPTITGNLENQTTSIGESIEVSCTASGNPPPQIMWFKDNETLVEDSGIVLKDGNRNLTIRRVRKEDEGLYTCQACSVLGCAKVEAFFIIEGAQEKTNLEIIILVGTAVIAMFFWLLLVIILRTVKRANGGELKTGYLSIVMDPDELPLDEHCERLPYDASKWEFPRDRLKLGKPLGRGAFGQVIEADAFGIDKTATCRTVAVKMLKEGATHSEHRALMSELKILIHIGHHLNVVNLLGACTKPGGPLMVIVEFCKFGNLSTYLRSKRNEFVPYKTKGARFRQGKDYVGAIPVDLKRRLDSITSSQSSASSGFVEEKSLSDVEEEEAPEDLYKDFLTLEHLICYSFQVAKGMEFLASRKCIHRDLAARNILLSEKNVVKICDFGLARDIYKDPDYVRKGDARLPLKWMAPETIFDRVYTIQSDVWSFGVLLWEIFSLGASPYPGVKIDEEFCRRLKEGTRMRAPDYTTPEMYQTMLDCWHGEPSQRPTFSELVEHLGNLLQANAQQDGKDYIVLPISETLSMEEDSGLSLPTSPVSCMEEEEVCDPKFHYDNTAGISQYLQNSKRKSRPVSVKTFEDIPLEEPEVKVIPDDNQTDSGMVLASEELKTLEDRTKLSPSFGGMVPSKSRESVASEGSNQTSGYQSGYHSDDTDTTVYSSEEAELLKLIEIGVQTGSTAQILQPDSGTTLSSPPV
# How it was run: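 Cell-free recombinant VEGFR2 kinase, fluorescent substrate with electrophoretic mobility-shift separation; read 1 h after dosing. Screened at 25 uM in duplicate, hits to concentration-response up to 50 uM; loss-of-signal versus DMSO.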
# [3] = molecular target: sheep Cyclooxygenase-2 (Cox2), PTGS2 (gene 443460) (UniProt P79208); test: NVS_ENZ_oCOX2: NovaScreen (NVS) Enzymatic Assay for sheep Cyclooxygenase-2 (Cox2) (AID 2283231)
# How it was run: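 Compounds were first run at 25 uM in duplicate against tissue-extracted ovine COX-2; those passing a preset inhibition threshold went to singleton concentration-response testing with a 50 uM maximum. Read-out: absorbance at 0.66 hour.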
# [4] = molecular target: sheep Cyclooxygenase-1 (Cox1), PTGS1 (gene 443551) (UniProt P05979); test: NVS_ENZ_oCOX1: NovaScreen (NVS) Enzymatic Assay for sheep Cyclooxygenase-1 (Cox1) (AID 2283239);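 also: actives reduce cyclooxygenase activity so potencies are for inhibitors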
# sheep Cyclooxygenase-1 (Cox1), PTGS1 (gene 443551), sequence (P05979 whole entry, looked up): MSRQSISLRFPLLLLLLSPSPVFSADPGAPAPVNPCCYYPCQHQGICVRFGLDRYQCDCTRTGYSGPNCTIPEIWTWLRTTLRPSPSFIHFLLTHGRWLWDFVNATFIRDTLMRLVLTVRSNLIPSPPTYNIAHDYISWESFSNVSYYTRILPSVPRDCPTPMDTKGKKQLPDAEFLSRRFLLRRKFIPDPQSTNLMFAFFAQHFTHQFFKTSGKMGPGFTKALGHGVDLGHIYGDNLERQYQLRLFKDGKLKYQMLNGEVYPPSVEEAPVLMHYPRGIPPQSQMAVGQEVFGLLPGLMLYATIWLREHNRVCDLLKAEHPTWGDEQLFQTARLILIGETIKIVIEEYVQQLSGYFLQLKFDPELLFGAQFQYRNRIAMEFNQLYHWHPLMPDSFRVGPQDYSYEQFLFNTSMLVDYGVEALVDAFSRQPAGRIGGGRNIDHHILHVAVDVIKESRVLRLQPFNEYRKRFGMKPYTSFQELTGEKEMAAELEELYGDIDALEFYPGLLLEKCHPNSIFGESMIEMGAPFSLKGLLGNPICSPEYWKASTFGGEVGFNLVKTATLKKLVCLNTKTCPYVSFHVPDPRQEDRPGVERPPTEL
# How it was run: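 Native ovine seminal vesicle protein serves as enzyme source in this biochemical assay. Colorimetric signal is recorded 0.66 h after chemical addition, and decreases versus the DMSO control define activity.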
# [5] = molecular target: guinea pig Opioid, Kappa 1 Receptor (OpiateK), OPRK1 (gene 100135587) (UniProt P41144); test: NVS_GPCR_gOpiateK: NovaScreen (NVS) G Protein-Coupled Receptor Assay for guinea pig Opioid, Kappa 1 Receptor (OpiateK) (AID 2283252);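 also: radioligand displacement from kappa opioid receptor in guinea pig cerebellar membranes; active means reduced radioligand binding relative to DMSO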
# guinea pig Opioid, Kappa 1 Receptor (OpiateK), OPRK1 (gene 100135587), sequence (P41144 whole entry, looked up): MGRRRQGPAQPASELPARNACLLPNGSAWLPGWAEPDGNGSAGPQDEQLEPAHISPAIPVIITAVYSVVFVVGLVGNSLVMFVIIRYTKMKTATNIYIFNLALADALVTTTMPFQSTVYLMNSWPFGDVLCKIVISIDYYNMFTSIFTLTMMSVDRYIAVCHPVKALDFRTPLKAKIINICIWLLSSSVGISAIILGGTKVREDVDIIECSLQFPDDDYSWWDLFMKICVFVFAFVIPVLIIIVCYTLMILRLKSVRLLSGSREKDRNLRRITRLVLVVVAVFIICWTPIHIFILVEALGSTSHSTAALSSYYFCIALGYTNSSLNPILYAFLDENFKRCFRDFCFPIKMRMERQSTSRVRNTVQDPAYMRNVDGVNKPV
# How it was run: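 Signal is scintillation counts of filter-trapped radioligand bound to guinea pig cerebellar membrane receptor, measured 2 hours post-dosing. Activity is loss of binding versus DMSO, first at 25 uM in duplicate, then as concentration series for actives.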
# [6] = molecular target: human Adenosine A1 Receptor (AdoRA1), ADORA1 (gene 134) (UniProt P30542); test: NVS_GPCR_hAdoRA1: NovaScreen (NVS) G Protein-Coupled Receptor Assay for human Adenosine A1 Receptor (AdoRA1) (AID 2283254)
# human Adenosine A1 Receptor (AdoRA1), ADORA1 (gene 134), sequence (P30542 whole entry, looked up): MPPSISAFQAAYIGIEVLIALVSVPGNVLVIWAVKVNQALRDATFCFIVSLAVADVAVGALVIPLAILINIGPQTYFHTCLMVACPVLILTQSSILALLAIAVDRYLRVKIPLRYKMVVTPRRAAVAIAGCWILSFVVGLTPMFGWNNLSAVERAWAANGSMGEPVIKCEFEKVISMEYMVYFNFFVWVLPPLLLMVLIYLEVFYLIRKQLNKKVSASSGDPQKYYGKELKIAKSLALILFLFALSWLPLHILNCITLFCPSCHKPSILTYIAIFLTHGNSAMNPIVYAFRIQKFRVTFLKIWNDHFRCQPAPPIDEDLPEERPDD
# How it was run: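 Each chemical is first tested twice at 25 uM, actives later in dilution series, against a radioligand bound to human cortex membranes; after 1 h, filter-retained counts are compared with DMSO controls, lower signal indicating displacement.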
# [7] = molecular target: human Serotonin, 5-Hydroxytryptamine Receptor 7 (5HT7), HTR7 (gene 3363) (UniProt P34969); test: NVS_GPCR_h5HT7: NovaScreen (NVS) G Protein-Coupled Receptor Assay for human Serotonin, 5-Hydroxytryptamine Receptor 7 (5HT7) (AID 2283255);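 also: hits reduce specific radioligand binding relative to DMSO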
# How it was run: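 Radioligand displacement on membranes from CHO cells expressing human 5HT7, 1 h incubation, filter-based scintillation counting. Primary screen used a single 25 uM concentration in duplicate; actives were followed up in concentration series.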
# [8] = molecular target: human Serotonin, 5-Hydroxytryptamine Receptor 5A (5HT5A), HTR5A (gene 3361) (UniProt P47898); test: NVS_GPCR_h5HT5A: NovaScreen (NVS) G Protein-Coupled Receptor Assay for human Serotonin, 5-Hydroxytryptamine Receptor 5A (5HT5A) (AID 2283251)
# human Serotonin, 5-Hydroxytryptamine Receptor 5A (5HT5A), HTR5A (gene 3361), sequence (P47898 whole entry, looked up): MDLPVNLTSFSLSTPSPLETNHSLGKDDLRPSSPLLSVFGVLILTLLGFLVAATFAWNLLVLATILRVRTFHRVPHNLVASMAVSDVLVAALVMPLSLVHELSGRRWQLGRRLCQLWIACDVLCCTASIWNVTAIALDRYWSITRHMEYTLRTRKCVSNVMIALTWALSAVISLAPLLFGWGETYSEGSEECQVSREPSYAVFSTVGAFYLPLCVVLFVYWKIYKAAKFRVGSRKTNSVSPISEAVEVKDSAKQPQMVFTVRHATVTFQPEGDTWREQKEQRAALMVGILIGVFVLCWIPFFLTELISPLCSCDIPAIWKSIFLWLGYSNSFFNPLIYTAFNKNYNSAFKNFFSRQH
# How it was run: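 Cell-free radioligand displacement binding on HEK293-derived membrane protein, 1 h incubation, filter-based scintillation counting. Primary screen in duplicate at 25 uM, actives followed in concentration series; loss of signal fitted versus DMSO.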
# [9] = molecular target: Adenosine receptor A1 (Bos taurus) (UniProt P28190); test: NVS_GPCR_bAdoR_NonSelective: NovaScreen (NVS) G Protein-Coupled Receptor Assay for bovine Adenosine Receptor (AdoR), Non-selective Binding (AID 2283244)
# How it was run: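 Bovine striatal membranes, radioligand displacement binding, 1 h after dosing, filter-based scintillation counting. Screened in duplicate at 25 uM, then concentration-response up to 50 uM; loss of specific binding relative to DMSO.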
# [10] = molecular target: guinea pig Leukotriene D4 Receptor (LTD4), CYSLTR1 (gene 100135514) (UniProt Q2NNR5); test: NVS_GPCR_gLTD4: NovaScreen (NVS) G Protein-Coupled Receptor Assay for guinea pig Leukotriene D4 Receptor (LTD4) (AID 2283248)
# How it was run: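 Radioligand displacement on guinea pig lung membranes, 1 h incubation, filtration and scintillation counting; DMSO as negative control. Duplicate 25 uM primary screen, then singleton concentration-response up to 50 uM.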
# [11] = molecular target: human Adenosine A2a Receptor (AdoRA2a), ADORA2A (gene 135) (UniProt P29274); test: NVS_GPCR_hAdoRA2a: NovaScreen (NVS) G Protein-Coupled Receptor Assay for human Adenosine A2a Receptor (AdoRA2a) (AID 2283256)
# human Adenosine A2a Receptor (AdoRA2a), ADORA2A (gene 135), sequence (P29274 whole entry, looked up): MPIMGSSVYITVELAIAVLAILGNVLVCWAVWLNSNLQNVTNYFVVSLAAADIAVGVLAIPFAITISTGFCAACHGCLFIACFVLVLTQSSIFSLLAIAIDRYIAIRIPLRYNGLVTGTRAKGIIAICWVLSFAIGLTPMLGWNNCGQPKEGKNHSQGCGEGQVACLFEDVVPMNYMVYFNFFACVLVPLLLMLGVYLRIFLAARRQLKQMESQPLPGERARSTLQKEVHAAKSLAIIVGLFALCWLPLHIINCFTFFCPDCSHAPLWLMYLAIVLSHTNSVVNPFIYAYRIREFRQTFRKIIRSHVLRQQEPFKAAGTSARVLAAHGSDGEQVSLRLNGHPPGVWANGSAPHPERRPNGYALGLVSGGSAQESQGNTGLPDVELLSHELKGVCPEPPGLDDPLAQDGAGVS
# How it was run: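 Cell-free radioligand binding on membranes from HEK293 expressing the receptor; competitive displacement read 1.5 h after dosing by filter-based scintillation counting. Primary screen in duplicate at 25 uM; actives followed in concentration series, with DMSO as baseline.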
# [12] = tested on: guinea pig Leukotriene B4 Receptor (LTB4), gene 100379538; test: NVS_GPCR_gLTB4: NovaScreen (NVS) G Protein-Coupled Receptor Assay for guinea pig Leukotriene B4 Receptor (LTB4) (AID 2283247)
# How it was run: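 Radioligand displacement on guinea pig spleen membranes, filter-based scintillation counting 2 h after dosing. Primary duplicate single point at 25 uM; hits over threshold (e.g. 30% inhibition) run in concentration-response up to 50 uM, DMSO baseline.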
# [13] = molecular target: rat Constitutive Nitric Oxide Synthase (CNOS), Nos1 (gene 24598) (UniProt P29476); test: NVS_ENZ_rCNOS: NovaScreen (NVS) Enzymatic Assay for rat Constitutive Nitric Oxide Synthase (CNOS) (AID 2283236)
# How it was run: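 Enzyme activity in rat brain membrane preparation, read 1 h after dosing by filter-based radiometric scintillation counting. Primary screen in duplicate at 25 uM; actives (e.g., ≥30% inhibition) then run in concentration-response up to 50 uM.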
# [14] = tested on: guinea pig Muscarinic, Peripheral (Mperiperal) Receptor, Non-selective Binding, gene 100379235; test: NVS_GPCR_gMPeripheral_NonSelective: NovaScreen (NVS) G Protein-Coupled Receptor Assay for guinea pig Muscarinic, Peripheral (Mperiperal) Receptor, Non-selective Binding (AID 2283250)
# How it was run: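 Guinea pig bladder membranes, radioligand binding read 1 h after dosing by filter scintillation counting; loss of signal vs DMSO. Primary duplicate screen at 25 uM, then concentration-response up to 50 uM.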
# [15] = molecular target: human Serotonin, 5-Hydroxytryptamine Receptor 2A (5HT2A), HTR2A (gene 3356) (UniProt P28223); test: NVS_GPCR_h5HT2A: NovaScreen (NVS) G Protein-Coupled Receptor Assay for human Serotonin, 5-Hydroxytryptamine Receptor 2A (5HT2A) (AID 2283249)
# How it was run: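 Human cortex membranes, cell-free radioligand binding; filter-based scintillation read 1.5 h after dosing. Duplicate screen at 25 uM first; displacement of specific binding (loss of signal) versus DMSO.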
# [16] = tested on: bovine Histamine 1 Receptor (H1), gene 281231; test: NVS_GPCR_bH1: NovaScreen (NVS) G Protein-Coupled Receptor Assay for bovine Histamine 1 Receptor (H1) (AID 2283246)
# How it was run: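 Radioligand displacement on bovine cerebellar membranes, 1 h after dosing, filter-based scintillation read-out; loss of signal vs DMSO. Duplicate single-concentration screen at 25 uM, then concentration-response up to 50 uM for hits.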
smiles,measurement,setting,value
CC(C)(c1ccc(O)cc1)c1ccc(O)cc1,outcome,[1],inactive
same,outcome,[2],inactive
same,outcome,[3],inactive
same,outcome,[4],inactive
same,outcome,[5],inactive
same,AC50,[6],11.9 µM (active) and 1.83 µM (active)
same,outcome,[7],inactive
CCOC(=O)C(C)Oc1ccc(Oc2cnc3cc(Cl)ccc3n2)cc1 (centres undefined),outcome,[8],inactive
CCNc1nc(N)nc(Cl)n1,outcome,[9],inactive
same,outcome,[10],inactive
same,outcome,[8],inactive
same,AC50,[6],207 nM (active)
same,AC50,[11],9.05 µM (active)
CC1(C)C(C=C(Cl)Cl)C1C(=O)OCc1cccc(Oc2ccccc2)c1 (centres undefined),outcome,[7],inactive
CCOC(=O)NCCOc1ccc(Oc2ccccc2)cc1,outcome,[12],inactive
C[C@]12C[C@H](O)[C@H]3[C@@H](CCC4=CC(=O)CC[C@@]43C)[C@@H]1CC[C@@H]2C(=O)CO,outcome,[3],inactive
same,outcome,[4],inactive
same,outcome,[12],inactive
COC(=O)c1cccc(C)c1S(=O)(=O)NC(=O)Nc1nc(OCC(F)(F)F)nc(N(C)C)n1,AC50,[9],5.12 µM (active)
same,AC50,[6],10400 nM (active)
same,AC50,[11],6.04 µM (active)
CCOC(=O)[C@H](C)Oc1ccc(Oc2nc3ccc(Cl)cc3o2)cc1,AC50,[13],9.56 µM (active)
CCCOC(=O)NCCCN(C)C,outcome,[14],inactive
CCOC(=O)c1ccc(O)cc1,outcome,[1],inactive
C[C@]12CC[C@@H]3c4ccc(O)cc4C[C@@H](CCCCCCCCCS(=O)CCCC(F)(F)C(F)(F)F)[C@H]3[C@@H]1CC[C@@H]2O (some centres undefined),outcome,[15],inactive
same,outcome,[8],inactive
C=CCOC(Cn1ccnc1)c1ccc(Cl)cc1Cl (centres undefined),AC50,[5],12.2 µM (active)
CC(=O)S[C@@H]1CC2=CC(=O)CC[C@]2(C)[C@H]2CC[C@@]3(C)[C@@H](CC[C@@]34CCC(=O)O4)[C@H]12,outcome,[16],inactive
same,AC50,[5],13.2 µM (active)
COCCO,outcome,[1],inactive
O=C(O)C1(C(=O)Nc2ccc(Cl)cc2Cl)CC1,AC50,[1],14.9 µM (active)
same,outcome,[2],inactive
CC(C)CCCCCCc1ccc(O)cc1,outcome,[11],inactive
CC(=O)[C@H]1CC[C@H]2[C@@H]3CCC4=CC(=O)CC[C@]4(C)[C@H]3CC[C@]12C,AC50,[4],17.7 µM (active)
CCOC(=O)C(C)Oc1ccc(Oc2nc3ccc(Cl)cc3o2)cc1 (centres undefined),outcome,[13],inactive
c1ccc2[nH]c(-c3cscn3)nc2c1,AC50,[11],4.91 µM (active)
S=C([S-])NCCNC(=S)[S-].[Mn+2],AC50,[2],13.8 µM (active)
CCCCC(CC)COC(=O)c1ccccc1C(=O)O (centres undefined),outcome,[13],inactive
same,outcome,[6],inactive
